Measurements from PubChem BioAssay AID1508601 (ICCB-Longwood Screening Facility, Harvard Medical School, 2020).
Several values for one entry are separate records, joined by “and”; a condition that tells them apart may be missing. Equal values may be shown once. In all, about 5,700 compounds went through this assay and about 85 (1%) were called active. No stated cut-off is given here; in the data, active means p53-positive nuclei above about 36% (passing the limit was not always enough); inactive means the rest. Many of the other results were omitted from the sample, so actives are more common in it than they were.

Experiments:
[1] = nuclear p53 accumulation, HPV+ cells – imaging, p53-positive nuclei imaging, 24 h, 48 h (AID 1508601); details: 24/48 h
[2] = biological target: Cellular tumor antigen p53 (Homo sapiens) (UniProt P04637); assay: as above; details: 24/48 h, stronger effect = higher value
Chain of Cellular tumor antigen p53 (Homo sapiens) (P04637 whole entry, looked up): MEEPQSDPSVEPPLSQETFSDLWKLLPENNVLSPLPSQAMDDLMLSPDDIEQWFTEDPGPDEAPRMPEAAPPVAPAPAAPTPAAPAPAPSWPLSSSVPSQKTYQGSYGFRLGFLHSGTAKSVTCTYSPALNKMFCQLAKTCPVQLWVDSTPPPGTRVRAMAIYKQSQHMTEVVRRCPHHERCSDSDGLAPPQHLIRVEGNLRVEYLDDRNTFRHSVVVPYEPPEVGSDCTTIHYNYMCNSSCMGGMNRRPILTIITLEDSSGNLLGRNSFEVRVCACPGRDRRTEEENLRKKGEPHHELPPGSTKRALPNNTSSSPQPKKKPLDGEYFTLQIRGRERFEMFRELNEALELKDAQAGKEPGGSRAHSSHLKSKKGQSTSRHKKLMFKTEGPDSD

[3] = measured here: cell number at 24 h, Library stock concentration: 80 uM
[4] = measured here: cell number at 24 h, Library stock concentration: 400 uM
[5] = measured here: cell number at 24 h, Library stock concentration: 2 mM
[6] = measured here: cell number at 24 h, Library stock concentration: 10 mM
[7] = measured here: cell number at 48 h, Library stock concentration: 80 uM
[8] = measured here: cell number at 48 h, Library stock concentration: 400 uM
[9] = measured here: cell number at 48 h, Library stock concentration: 2 mM
[10] = measured here: cell number at 48 h, Library stock concentration: 10 mM
[11] = Library stock concentration: 80 uM
[12] = Library stock concentration: 400 uM
[13] = Library stock concentration: 2 mM
[14] = Library stock concentration: 10 mM
[15] = measured here: p53 positive nuclei at 24 h, Library stock concentration: 80 uM
[16] = measured here: p53 positive nuclei at 24 h, Library stock concentration: 400 uM
[17] = measured here: p53 positive nuclei at 24 h, Library stock concentration: 2 mM
[18] = measured here: p53 positive nuclei at 24 h, Library stock concentration: 10 mM
[19] = measured here: cell number at 24 h, concentration not given here
[20] = measured here: cell number at 48 h, concentration not given here
[21] = measured here: p53 positive nuclei at 24 h, concentration not given here

CS(=O)(=O)N1CCN(Cc2cc3nc(-c4cccc5[nH]ncc45)nc(N4CCOCC4)c3s2)CC1
nuclei count, normalised ([1]; measured here: cell number at 24 h, Library stock concentration: 46 uM): 89.1%
nuclei count, normalised [1, 3]: 105%
nuclei count, normalised ([1]; measured here: cell number at 24 h, Library stock concentration: 278 uM): 97%
nuclei count, normalised [1, 4]: 93.5%
nuclei count, normalised ([1]; measured here: cell number at 24 h, Library stock concentration: 1.67 mM): 84.9%
nuclei count, normalised [1, 5]: 94%
nuclei count, normalised ([1]; measured here: cell number at 24 h, Library stock concentration: 3.33 mM): 97.5%
nuclei count, normalised [1, 6]: 66.1% and 64.1%
nuclei count, normalised ([1]; measured here: cell number at 48 h, Library stock concentration: 46 uM): 97%
nuclei count, normalised [1, 7]: 109%
nuclei count, normalised ([1]; measured here: cell number at 48 h, Library stock concentration: 278 uM): 100%
nuclei count, normalised [1, 8]: 93.5%
nuclei count, normalised ([1]; measured here: cell number at 48 h, Library stock concentration: 1.67 mM): 87.3%
nuclei count, normalised [1, 9]: 89.3%
nuclei count, normalised ([1]; measured here: cell number at 48 h, Library stock concentration: 3.33 mM): 101%
nuclei count, normalised [1, 10]: 56.3% and 65.9%
p53-positive nuclei, normalised ([2]; Library stock concentration: 46 uM): -0.00738% (inactive)
p53-positive nuclei, normalised [2, 11]: -0.168% (inactive)
p53-positive nuclei, normalised ([2]; Library stock concentration: 278 uM): -0.0603% (inactive)
p53-positive nuclei, normalised [2, 12]: -0.297% (inactive)
p53-positive nuclei, normalised ([2]; Library stock concentration: 1.67 mM): -0.0683% (inactive)
p53-positive nuclei, normalised [2, 13]: -0.297% (inactive)
p53-positive nuclei, normalised ([2]; Library stock concentration: 3.33 mM): -0.619% (inactive)
p53-positive nuclei, normalised [2, 14]: -0.184% (inactive) and -0.277% (inactive)
p53-positive nuclei, normalised ([2]; measured here: p53 positive nuclei at 24 h, Library stock concentration: 46 uM): -0.0723%
p53-positive nuclei, normalised [2, 15]: 0.26%
p53-positive nuclei, normalised ([2]; measured here: p53 positive nuclei at 24 h, Library stock concentration: 278 uM): -0.0265%
p53-positive nuclei, normalised [2, 16]: -0.0433%
p53-positive nuclei, normalised ([2]; measured here: p53 positive nuclei at 24 h, Library stock concentration: 1.67 mM): -0.14%
p53-positive nuclei, normalised [2, 17]: -0.0447%
p53-positive nuclei, normalised ([2]; measured here: p53 positive nuclei at 24 h, Library stock concentration: 3.33 mM): -0.329%
p53-positive nuclei, normalised [2, 18]: -0.00819% and -0.118%

CCCCC[C@H](O)/C=C/[C@H]1[C@H](O)CC(=O)[C@@H]1C/C=C\CCCC(=O)Oc1ccc(NC(C)=O)cc1
nuclei count, normalised [1, 19]: 106%
nuclei count, normalised [1, 20]: 115%
p53-positive nuclei, normalised ([2]; concentration not given here): -0.0787% (inactive)
p53-positive nuclei, normalised [2, 21]: -0.118%

CCCCCCCCCC(=O)CC(=O)N[C@H]1CCOC1=O
nuclei count, normalised [1, 19]: 107%
nuclei count, normalised [1, 20]: 108%
p53-positive nuclei, normalised ([2]; concentration not given here): 0.0451% (inactive)
p53-positive nuclei, normalised [2, 21]: -0.0502%

CC1CCNC(=O)c2cc3ccc(C(=O)Nc4nc5ccccc5n4CCCN(C)C)cc3n21 (stereo unspecified)
nuclei count, normalised [1, 3]: 112%
nuclei count, normalised [1, 4]: 107%
nuclei count, normalised [1, 5]: 107%
nuclei count, normalised [1, 6]: 106%
nuclei count, normalised [1, 7]: 115%
nuclei count, normalised [1, 8]: 113%
nuclei count, normalised [1, 9]: 111%
nuclei count, normalised [1, 10]: 119%
p53-positive nuclei, normalised [2, 11]: -0.131% (inactive)
p53-positive nuclei, normalised [2, 12]: -0.0944% (inactive)
p53-positive nuclei, normalised [2, 13]: 0.0714% (inactive)
p53-positive nuclei, normalised [2, 14]: -0.134% (inactive)
p53-positive nuclei, normalised [2, 15]: -0.0686%
p53-positive nuclei, normalised [2, 16]: 0.0741%
p53-positive nuclei, normalised [2, 17]: -0.156%
p53-positive nuclei, normalised [2, 18]: -0.111%
